Reference: PubChem BioAssay
Active and inactive are the calls of the source.

Tests used:
[1] = small molecules captured by biotinylated probe aFSTL3 – biochemical, small-molecule microarray, fluorescence 635/667, stem cell growth factor project, primary screen (AID 1064); settings: higher = more signal;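 also: measures binding of the biotinylated anti-FSTL3 antibody to printed compounds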
[2] = binders from COS7 lysate, DM2A8 probe, primary screen, torsin A project, cell lysate, small-molecule microarray, fluorescence 635/667 (AID 1065); settings: higher = more signal, COS7 lysate expressing mutant human TOR1A
[3] = small molecules captured by biotinylated probe aFGF2 – biochemical, small-molecule microarray, fluorescence 635/667, stem cell growth factor project, primary screen (AID 1067); settings: higher = more signal;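 also: measures binding of biotinylated aFGF2 protein to printed compounds on slides; z-score merges feature fluorescence and signal-to-noise across triplicate slides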
[4] = small molecules captured by biotinylated probe aFGF10 – biochemical, small-molecule microarray, fluorescence 635/667, stem cell growth factor project, primary screen (AID 1071); settings: higher = more signal;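 also: score merges 667 nm spot intensity and signal to noise from triplicate slides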
[5] = target: Neurogenic locus notch homolog protein 2 (Homo sapiens) (UniProt Q04721); assay: small molecules binding Notch2 protein – biochemical, small-molecule microarray, 635 nm fluorescence, stem cell growth factors, primary screen (AID 1073); settings: higher = more signal
[6] = target: Pro-neuregulin-1, membrane-bound isoform (Homo sapiens) (UniProt Q02297); assay: small molecules binding neuregulin-1 protein – biochemical, small-molecule microarray, fluorescence 635/667, psychiatric disease protein project, primary screen (AID 1075); settings: NRG1 binding, 635 nm fluorescence, higher = more signal;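 also: score combines 667 nm spot fluorescence with signal to noise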
Chain of Pro-neuregulin-1, membrane-bound isoform (Homo sapiens) (Q02297 whole entry, looked up, the tested form may be a part, canonical isoform): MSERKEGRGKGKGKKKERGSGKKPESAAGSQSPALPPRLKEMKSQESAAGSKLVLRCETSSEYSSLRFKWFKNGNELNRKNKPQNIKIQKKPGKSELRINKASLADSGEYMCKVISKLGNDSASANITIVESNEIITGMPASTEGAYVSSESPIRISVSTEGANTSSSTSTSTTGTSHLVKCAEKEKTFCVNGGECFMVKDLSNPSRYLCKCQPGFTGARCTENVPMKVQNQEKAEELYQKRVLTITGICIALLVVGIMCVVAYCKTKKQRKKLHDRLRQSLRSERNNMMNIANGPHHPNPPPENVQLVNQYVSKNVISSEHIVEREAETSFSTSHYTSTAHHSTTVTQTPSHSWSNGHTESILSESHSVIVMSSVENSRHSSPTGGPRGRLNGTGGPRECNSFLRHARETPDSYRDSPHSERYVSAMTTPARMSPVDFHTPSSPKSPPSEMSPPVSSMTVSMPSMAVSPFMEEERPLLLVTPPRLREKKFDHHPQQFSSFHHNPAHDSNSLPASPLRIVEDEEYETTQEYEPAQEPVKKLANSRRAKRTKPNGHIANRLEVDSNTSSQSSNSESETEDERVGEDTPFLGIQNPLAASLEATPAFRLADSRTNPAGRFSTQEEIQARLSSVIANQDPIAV

[7] = tested on: Neuregulin-1 EGF-like domain; assay: small molecules binding NRG1 EGF domain – biochemical, small-molecule microarray, 635 nm fluorescence, primary screen (AID 1081); settings: higher = more signal;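 also: binding of the protein to compounds printed on small-molecule microarray slides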
[8] = FRG1 expression reporter modulators in myotubes – cell-based, C2C12 myotubes, firefly/Renilla luciferase, luminescence, FRG1 inhibition for FSHD, primary screen (AID 1084); settings: FRG1 promoter luciferase, higher = more signal, called active from +8 up or from −8 down
[9] = small molecules captured by biotinylated probe aFST – biochemical, small-molecule microarray, fluorescence 635/667, stem cell growth factor project, primary screen (AID 1086); settings: higher = more signal;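 also: score merges 667 nm fluorescence with signal-to-noise of each printed compound spot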
[10] = binders of probe aHhip on microarray, primary screen, stem cell growth factor project, biochemical, small-molecule microarray, fluorescence 635/667 (AID 1087); settings: higher = more signal;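 also: score merges spot fluorescence at 667nm with spot signal to noise ratio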
[11] = tested on: PRMT1 (protein arginine N-methyltransferase 1); assay: small molecules binding arginine methyltransferase PRMT1 – biochemical, small-molecule microarray, 635 nm fluorescence, primary screen (AID 1088); settings: higher = more signal;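 also: binding of Prmt1 protein to compounds spotted on small-molecule microarray slides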
[12] = growth effects on S. cerevisiae YJM789 – YJM789 clinical isolate, OD600, 24 h, basal, primary screen (AID 1089); settings: higher = more signal, called active from +8 up or from −8 down;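 also: growth of clinical yeast isolate S. cerevisiae YJM 789 seeded 1000 cells per well; test concentration not given here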
[13] = S. pombe growth modifiers, basal conditions – strain 972, OD600, 24 h, no modulator, primary screen (AID 1090);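 also: basal condition with compound alone and no growth modifier present; test concentration not given here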; settings: S. pombe 972 growth, higher = more signal, called active from +8 up or from −8 down
[14] = budding yeast growth modifiers under rapamycin – strain BY4716, OD600, 96 h, primary screen (AID 1091); also: test concentration not given here; settings: S. cerevisiae BY4716 + rapamycin, higher = more signal, called active from +8 up or from −8 down
[15] = target: Torsin-1A-interacting protein 2 (Homo sapiens) (UniProt Q8NFQ8); assay: small molecules binding lysate-expressed LULL1 – cell lysate, human LULL1 lysate, 635/667 nm fluorescence, primary screen (AID 1092); settings: small-molecule microarray, hLULL1 lysate binding, 635 nm fluorescence; higher = more signal;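 also: probe is lysate of COS7 cells overexpressing human LULL1; score merges per-feature 667 nm fluorescence with signal-to-noise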
Chain of Torsin-1A-interacting protein 2 (Homo sapiens) (Q8NFQ8 whole entry, looked up): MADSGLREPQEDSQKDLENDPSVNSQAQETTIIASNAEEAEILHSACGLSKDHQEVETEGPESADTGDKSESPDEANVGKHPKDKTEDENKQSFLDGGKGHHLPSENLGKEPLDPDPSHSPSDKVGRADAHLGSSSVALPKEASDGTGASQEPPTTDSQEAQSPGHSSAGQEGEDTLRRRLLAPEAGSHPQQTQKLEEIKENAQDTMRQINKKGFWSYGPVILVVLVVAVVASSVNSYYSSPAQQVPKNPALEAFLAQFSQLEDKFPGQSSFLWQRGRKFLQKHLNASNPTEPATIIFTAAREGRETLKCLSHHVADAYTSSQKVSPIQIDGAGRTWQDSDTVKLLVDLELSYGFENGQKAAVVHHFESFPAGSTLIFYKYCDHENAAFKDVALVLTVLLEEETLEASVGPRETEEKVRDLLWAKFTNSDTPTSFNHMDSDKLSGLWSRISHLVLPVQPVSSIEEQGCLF

[16] = optical density change of DRC41 E. coli – strain DRC41, OD650, 24 h, E. coli filamentation project, primary screen (AID 1093);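 also: MC1000 strain lacking acrAB efflux and sulA so SOS filamentation is blocked; test concentration not given here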; settings: E. coli DRC41 growth, higher = more signal, called active from +8 up or from −8 down
[17] = probe aLefty2 binding to arrayed compounds – biochemical, biotinylated probe, 635/667 nm fluorescence, primary screen (AID 1094); settings: small-molecule microarray, higher = more signal;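 also: score merges spot fluorescence near 667 nm with spot signal-to-noise ratio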
[18] = tested on: Noggin (protein binding on small-molecule microarray); assay: small molecules binding Noggin protein – biochemical, 635/667 nm fluorescence, primary screen (AID 1095); settings: 635 nm fluorescence, higher = more signal;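 also: score merges 667 nm feature fluorescence with signal to noise over triplicate slides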
[19] = target: Neurogenic locus notch homolog protein 3 (Homo sapiens) (UniProt Q9UM47); assay: small molecules binding NOTCH3 protein – biochemical, 635/667 nm fluorescence, primary screen (AID 1096); settings: small-molecule microarray, 635 nm fluorescence, higher = more signal
Chain of Neurogenic locus notch homolog protein 3 (Homo sapiens) (Q9UM47 whole entry, looked up): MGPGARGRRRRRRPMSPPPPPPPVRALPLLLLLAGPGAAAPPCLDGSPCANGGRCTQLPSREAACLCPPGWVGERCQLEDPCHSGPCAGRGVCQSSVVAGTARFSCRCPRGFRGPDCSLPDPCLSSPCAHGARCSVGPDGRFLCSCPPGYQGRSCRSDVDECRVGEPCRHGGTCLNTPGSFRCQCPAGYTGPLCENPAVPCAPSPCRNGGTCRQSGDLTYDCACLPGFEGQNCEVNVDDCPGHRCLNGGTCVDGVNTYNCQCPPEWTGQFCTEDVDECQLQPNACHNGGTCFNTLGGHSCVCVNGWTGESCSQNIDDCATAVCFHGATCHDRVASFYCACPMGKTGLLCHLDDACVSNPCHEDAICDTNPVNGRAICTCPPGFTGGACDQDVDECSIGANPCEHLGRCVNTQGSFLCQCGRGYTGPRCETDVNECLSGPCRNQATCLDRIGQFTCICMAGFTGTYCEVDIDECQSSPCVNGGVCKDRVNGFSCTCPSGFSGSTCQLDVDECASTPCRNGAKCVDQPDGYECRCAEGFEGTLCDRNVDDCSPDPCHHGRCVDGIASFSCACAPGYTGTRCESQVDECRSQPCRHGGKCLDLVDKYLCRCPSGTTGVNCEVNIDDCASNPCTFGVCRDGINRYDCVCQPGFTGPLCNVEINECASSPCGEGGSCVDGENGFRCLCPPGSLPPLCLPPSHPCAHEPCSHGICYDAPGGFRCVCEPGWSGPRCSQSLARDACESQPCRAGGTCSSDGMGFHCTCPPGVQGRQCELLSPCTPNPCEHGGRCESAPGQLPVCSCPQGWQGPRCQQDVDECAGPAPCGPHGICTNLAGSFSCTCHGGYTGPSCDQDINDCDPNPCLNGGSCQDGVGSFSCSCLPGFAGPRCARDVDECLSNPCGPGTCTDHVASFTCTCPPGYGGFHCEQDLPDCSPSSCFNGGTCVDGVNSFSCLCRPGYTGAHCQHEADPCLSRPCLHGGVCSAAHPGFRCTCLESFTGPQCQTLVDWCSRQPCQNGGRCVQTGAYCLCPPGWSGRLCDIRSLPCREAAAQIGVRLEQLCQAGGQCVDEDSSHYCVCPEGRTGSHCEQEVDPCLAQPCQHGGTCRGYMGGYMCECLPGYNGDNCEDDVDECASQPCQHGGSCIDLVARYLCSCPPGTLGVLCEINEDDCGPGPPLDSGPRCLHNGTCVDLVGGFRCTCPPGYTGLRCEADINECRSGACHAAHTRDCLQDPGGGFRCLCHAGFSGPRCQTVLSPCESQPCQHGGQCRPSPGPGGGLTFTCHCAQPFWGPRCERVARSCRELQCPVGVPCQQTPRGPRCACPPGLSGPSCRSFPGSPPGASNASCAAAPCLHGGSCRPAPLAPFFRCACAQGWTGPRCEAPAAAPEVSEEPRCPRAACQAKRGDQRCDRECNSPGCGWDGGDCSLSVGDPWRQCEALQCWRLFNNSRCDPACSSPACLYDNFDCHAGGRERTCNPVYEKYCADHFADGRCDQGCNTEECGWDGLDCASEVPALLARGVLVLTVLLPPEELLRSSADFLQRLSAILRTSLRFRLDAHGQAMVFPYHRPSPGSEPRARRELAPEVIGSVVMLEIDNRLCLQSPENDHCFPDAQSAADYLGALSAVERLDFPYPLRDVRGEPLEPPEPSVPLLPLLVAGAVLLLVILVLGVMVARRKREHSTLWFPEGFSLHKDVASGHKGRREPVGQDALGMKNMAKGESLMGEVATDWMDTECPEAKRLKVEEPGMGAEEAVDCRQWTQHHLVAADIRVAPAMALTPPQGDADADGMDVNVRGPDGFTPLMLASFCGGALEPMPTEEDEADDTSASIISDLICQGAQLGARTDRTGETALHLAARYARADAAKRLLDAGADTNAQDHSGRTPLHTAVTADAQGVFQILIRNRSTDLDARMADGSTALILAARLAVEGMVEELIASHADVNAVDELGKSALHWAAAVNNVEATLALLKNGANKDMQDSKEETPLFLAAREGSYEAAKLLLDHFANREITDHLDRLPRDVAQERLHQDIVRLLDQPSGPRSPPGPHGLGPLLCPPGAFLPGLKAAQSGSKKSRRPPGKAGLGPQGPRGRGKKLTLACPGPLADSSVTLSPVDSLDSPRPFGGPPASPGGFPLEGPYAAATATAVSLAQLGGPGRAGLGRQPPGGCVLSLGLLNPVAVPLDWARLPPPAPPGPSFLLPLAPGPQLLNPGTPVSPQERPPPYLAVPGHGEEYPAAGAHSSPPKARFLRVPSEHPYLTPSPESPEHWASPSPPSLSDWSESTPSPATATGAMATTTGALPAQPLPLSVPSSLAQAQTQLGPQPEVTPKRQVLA

[20] = probe aEGFR binding to arrayed compounds – biochemical, biotinylated probe, 635/667 nm fluorescence, primary screen (AID 1097); settings: small-molecule microarray, higher = more signal;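 also: probe is a biotinylated anti-EGFR antibody binding compounds printed on slides; score combines fluorescence near 667 nm and signal to noise of each spot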

Compound	composite z-score [1]	composite z-score [2]	composite z-score [3]	composite z-score [4]	composite z-score [5]	composite z-score [6]	composite z-score [7]	z-score [8]	composite z-score [9]	composite z-score [10]	composite z-score [11]	z-score [12]	z-score [13]	z-score [14]	composite z-score [15]	z-score [16]	composite z-score [17]	composite z-score [18]	composite z-score [19]	composite z-score [20]
C[C@@H]1CC[C@H]2C(=O)O[C@@H](CN=[N+]=[N-])CN2[C@H]1c1ccc(Br)cc1	-0.264	-0.021	-0.085	0.361	0.271	0.486	0.786	-1.46 (inactive)	0.0048	-0.199	1.34	1.85 (inactive)	-10.5 (active)	32.7 (active)	1.69	0.176 (inactive)	-0.15	0.553	0.679	-0.104
C#CCCCON=C1C[C@@H](O)[C@@H](O)[C@@H]2[C@@H]3C(=O)N(C4CCCCC4)C(=O)[C@@H]3CC[C@@H]12	0.835	0.0616	-0.115	-0.0372	0.766	0.846	0.565	0.287 (inactive)	-0.0386	0.312	0.335	-1.83 (inactive)	-1.61 (inactive)	-1.07 (inactive)	1.01	0.862 (inactive)	-0.118	0.454	0.358	-0.0409
O=C1[C@H]2[C@H]3[C@H](O)[C@H](O)CC(=NOCc4ccccc4)[C@H]3CC[C@H]2C(=O)N1C1CCCCC1	-0.483	0.357	-0.0934	0.412	0.691	0.195	1.03	0.111 (inactive)	0.404	-0.0645	0.542	-0.577 (inactive)	-0.355 (inactive)	-0.858 (inactive)	1.23	0.119 (inactive)	-0.162	0.423	1.14	-0.0691
C=CC[C@@H]1C=C[C@H](ON=C2C[C@@H](O)[C@@H](O)[C@@H]3[C@@H]4C(=O)N(CC)C(=O)[C@@H]4CC[C@@H]23)[C@@H](CO)O1	-0.416	1.86	-0.0793	0.228	-0.395	-0.417	-0.33	1.15 (inactive)	0.245	-0.0994	0.245	0.442 (inactive)	-0.376 (inactive)	0.445 (inactive)	-0.004	-0.876 (inactive)	-0.0736	0.107	-0.724	-0.119
CCN1C(=O)[C@H]2[C@H]3[C@H](O)[C@H](O)CC(=NNC(=O)OCc4ccccc4)[C@H]3CC[C@H]2C1=O	0.307	0.447	0.0572	-0.0005	-0.0049	-0.117	-0.696	-0.209 (inactive)	0.313	-0.13	-0.72	-0.0067 (inactive)	0.0826 (inactive)	-0.144 (inactive)	-0.3	-0.667 (inactive)	0.0166	0.667	-0.169	-0.132
CCOC(=O)[C@H](Cc1ccccc1)NC(=O)CCC1CC(OC(=O)NCCc2ccc(F)cc2)CC2(CCCC(COC(=O)NCCOc3ccccc3)O2)O1 (stereo not given in full)	-0.493	1.34	-0.129	0.813	1.17	0.843	1.03	-0.997 (inactive)	0.564	0.162	1.53	-0.0952 (inactive)	0.549 (inactive)	0.0763 (inactive)	2.18	0.384 (inactive)	-0.0907	0.492	1.07	0.0009
CC(CCN1CCCc2nc(C)c(C)cc21)=NO[C@H](C)c1cn([C@@H]2COC[C@H]2O)nn1	-0.396	1.37	-0.0788	0.359	0.6	0.0261	1.17	0.59 (inactive)	0.3	-0.195	1.16	1.17 (inactive)	1.12 (inactive)	0.468 (inactive)	0.788	1.24 (inactive)	0.13	0.566	0.676	0.187
O=C1C=C[C@@H](O)[C@@H]2[C@@H]3C(=O)N(Cc4ccc5c(c4)OCO5)C(=O)[C@@H]3CC[C@@H]12	-0.624	-0.0026	-0.0925	0.28	0.628	0.199	0.764	0.189 (inactive)	0.233	0.0722	-0.846	0.564 (inactive)	-0.681 (inactive)	0.621 (inactive)	0.221	0.446 (inactive)	-0.116	0.652	0.676	-0.0731
O=C1CCCC=C1C(O)C1CCCCC1 (stereo not given)	-0.53	0.835	-0.141	0.191	-0.0306	-0.594	-0.593	0.0424 (inactive)	-0.0962	0.0373	-0.784	-0.711 (inactive)	0.214 (inactive)	-0.478 (inactive)	0.2	0.805 (inactive)	-0.0279	-0.0241	0.0627	-0.294
CC(=O)OC[C@H]1O[C@H](CC=NOCC[C@@H]2C=C[C@H](OC(C)=O)[C@@H](COC(C)=O)O2)C=C[C@@H]1OC(C)=O	-0.544	1.16	-0.13	0.414	0.29	-0.254	0.537	1.06 (inactive)	0.425	0.0623	1.46	-0.996 (inactive)	0.526 (inactive)	-0.0043 (inactive)	0.137	0.712 (inactive)	0.0024	0.772	0.757	0.0707
O=C(NCCC[N+]1=CC=NC1c1ccccc1)N1CCCc2nc(-c3ccc(Br)cc3)ccc21 (stereo not given)	-0.265	-0.14	-0.107	0.345	0.576	1.21	0.97	0.88 (inactive)	0.944	0.0373	-0.476	-0.435 (inactive)	-1.69 (inactive)	0.763 (inactive)	0.0594	2.39 (inactive)	-0.0616	0.232	-0.378	-0.0183
